We go through 90 compounds from PubChem BioAssay AID1438 (Sanford-Burnham Center for Chemical Genomics, 2008).

Out of some 2,200 compounds screened, about 45 (2%) were called active. Not all results are given here. Potency and affinity values are given separately. A number with no mark means an inactive call. No rule for the calls is given here.

Chain of Runt-related transcription factor 1 (Homo sapiens) + Core-binding factor subunit beta (Homo sapiens) (Q01196 whole entry, looked up, the tested form may be a part): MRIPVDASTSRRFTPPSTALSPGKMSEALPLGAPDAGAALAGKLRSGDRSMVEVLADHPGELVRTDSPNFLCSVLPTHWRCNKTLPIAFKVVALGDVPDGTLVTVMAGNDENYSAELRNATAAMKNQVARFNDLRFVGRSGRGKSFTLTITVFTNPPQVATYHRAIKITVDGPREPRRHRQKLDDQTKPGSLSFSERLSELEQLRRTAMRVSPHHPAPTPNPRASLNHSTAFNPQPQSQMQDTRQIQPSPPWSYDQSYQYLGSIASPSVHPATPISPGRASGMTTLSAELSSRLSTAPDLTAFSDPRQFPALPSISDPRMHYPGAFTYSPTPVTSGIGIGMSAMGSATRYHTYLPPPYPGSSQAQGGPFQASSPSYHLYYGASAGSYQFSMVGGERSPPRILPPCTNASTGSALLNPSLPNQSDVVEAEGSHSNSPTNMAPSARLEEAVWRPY
Chain of Runt-related transcription factor 1 (Homo sapiens) + Core-binding factor subunit beta (Homo sapiens) (Q13951 whole entry, looked up, the tested form may be a part): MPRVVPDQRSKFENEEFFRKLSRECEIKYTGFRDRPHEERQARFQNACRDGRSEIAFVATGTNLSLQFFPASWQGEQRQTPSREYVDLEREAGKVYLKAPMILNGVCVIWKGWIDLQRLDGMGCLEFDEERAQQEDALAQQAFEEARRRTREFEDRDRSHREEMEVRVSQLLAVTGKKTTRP

This assay has as its target Runt-related transcription factor 1 (Homo sapiens) + Core-binding factor subunit beta (Homo sapiens) (UniProt Q01196+Q13951). In words: inhibitors of RUNX1 Runt–CBFb-SMMHC binding, biochemical, TR-FRET (AID 1438). The settings on record: TR-FRET Runt domain–CBFb-SMMHC binding, at 20 µM, active compounds read high.
For the compound `Cc1cccn2c(=O)c3cc(C(=O)NCc4ccco4)c(=N)n(C(C)C)c3nc12`, the inhibition (as a rule, the drop in the measured response relative to a control, in per cent) is 32.5%.

In the case of `O=C(c1ccccc1)c1cnc(Nc2ccc(Cl)c(Cl)c2)s1`, the inhibition was 29.7%.

On to `CCOC(=O)c1c(NC(=O)CSc2ncccn2)sc2c1CCN(Cc1ccccc1)C2`, for which the inhibition is -5.3%.

As to `Clc1ccc(C2=NN(c3ccccc3)C(c3ccco3)C2)cc1` (stereo not given), the inhibition is 37.8%. The value for `CN(C)c1cccc(C(=O)OCc2cc(=O)oc3cc(O)ccc23)c1` was 47.5%. The value for `CCCN1C2=C(C(=O)CCC2)C(c2ccc(O)c(Br)c2)C2=C1CCCC2=O` was 24.4%; that for `CCN1C2=C(C(=O)CCC2)C(c2ccc(O)c(Br)c2)C2=C1CCCC2=O` was 19.7%; that for `CCOc1ccc2nc(NCCNC(=O)CC)c(C#N)cc2c1` was 33.5%.

On to `COc1ccccc1NC(=O)c1cc2ccc(O)cc2o/c1=N\O`, for which the inhibition was -13.2%. The value for `Cc1ccccc1C(=O)N=c1c(C#N)cc2c(=O)n3cccc(C)c3nc2n1Cc1ccco1` was 47%; that for `Cc1ccc(C(=O)c2sc3nc4c(cc3c2N)CCC4)cc1` was 13.7%. The value for `O=C(Nc1nc2c(s1)CN(Cc1ccccc1)CC2)C1CCC1` was 43%.

Take `O=C(c1ccccc1)c1ccccc1N1C(=O)C=CC1=O`: the inhibition is 28.3%. As for `CCN1/C(=C/C(=O)c2ccco2)Sc2ccccc21`, the inhibition is 15.1%. In the case of `CC(=O)N(C)/C=C1\Sc2ccccc2C1=O`, the inhibition is 6.4%. The value for `CC(=O)c1c(N2CCN(C)CC2)nc(=S)n(Cc2ccccc2)c1C` was 15.7%; that for `Cc1cccn2c(=O)c(/C=C(\C#N)C(=O)NC3CCS(=O)(=O)C3)c(N3CC(C)OC(C)C3)nc12` (stereo not given) was -39.6%.

For the compound `COCCCNC(=S)NCCCNc1nc2cc(C)cc(C)c2cc1C#N`, the inhibition was -6.6%. With `COc1ccc2nc(Nc3sc4c(c3C(N)=O)CCCC4)sc2c1`, the inhibition was 45.1%. Under `O=C(Cc1c2ccccc2nc2ccccc12)c1ccccc1` stands 48.7%; under `Cc1ccccc1Oc1nc2c(C)cccn2c(=O)c1/C=C(\C#N)C(=O)NC1CCS(=O)(=O)C1` (stereo not given), -12.5%; under `CCc1nnc(NC(=O)C2(C)COC(c3ccccc3)OC2)s1` (stereo not given), -7%. Under `CCCOc1c(Br)cc(C2C3=C(CCCC3=O)N(C)C3=C2C(=O)CCC3)cc1OC` stands 41.4%; under `COCCCn1c(=O)/c(=C\c2ccc(OC(F)F)c(OC)c2)s/c1=C(/C#N)C(=O)NCCOC`, -12.1%. As for `CSc1nc(NCC(C)C)c2c3c(sc2n1)CN(C)CC3`, the inhibition was 37.7%. For `O=c1[nH]c2ccccc2nc1/C=C/c1ccccc1`, the inhibition is -5.7%. Under `Cc1cc(O)ccc1N/C=C(\C#N)c1nc2ccccc2o1` stands 8%; under `COCCCNC(=S)NCCNc1nc2c(C)c(C)ccc2cc1C#N`, -1.9%; under `COCCCNC(=O)c1c(N)n(-c2ccc(S(N)(=O)=O)cc2)c2nc3ccccc3nc12`, 43.4%. The value for `CCOC(=O)C1=C(CSc2nc3c(cc2C#N)CN(C)CC3)OC(N)=C(C#N)C1c1ccncc1` (stereo not given) was 35.4%. For the compound `COc1ccc(-n2c(N)c(C(=O)NCc3ccco3)c3nc4ccccc4nc32)cc1`, the inhibition is 42.9%. Regarding `Cc1cc(C)cc(Oc2nc3ccccn3c(=O)c2/C=C(\C#N)C(=O)NC2CCS(=O)(=O)C2)c1` (stereo not given), the inhibition is -134%.

For the compound `CC(=O)Nc1sc2c(c1C(N)=O)CCN(Cc1ccccc1)C2`, the inhibition was -0.2%. Under `COc1ccc(-c2cc(C(F)(F)F)n3nc(N)nc3n2)cc1` stands 25.3%.

With `O=c1oc2ccc3ccccc3c2cc1-c1nnc(-c2cccs2)o1`, the inhibition was 29.8%. As for `COc1ccc(N2C3=C(C(=O)CC(C)(C)C3)C(c3cnn(C)c3)C3=C2CC(C)(C)CC3=O)cc1`, the inhibition is -7.6%. Under `CCOC(=O)c1cc2c(=O)n3ccccc3nc2n(Cc2ccccc2)c1=N` stands 41.8%; under `CC(=O)N=c1c(C#N)cc2c(=O)n3cccc(C)c3nc2n1Cc1ccco1`, -8.8%.

On to `N=c1c(C(=O)NCc2ccc(F)cc2)cc2c(=O)n3ccccc3nc2n1CCCN1CCOCC1`, for which the inhibition is 38.7%. The value for `Oc1c(C=NCc2ccccc2)sc2ccccc12` was -12.8%. Under `CN(C)c1nc(-c2cccs2)cc(C(F)(F)F)c1C#N` stands -6.2%. For `CC1=CC(c2ccccc2)n2nc(NS(=O)(=O)c3ccc(C)cc3)nc2N1` (stereo not given), the inhibition was 49.9%. Under `O=C(Cn1c2ccccc2c(=O)c2ccccc21)Nc1ccccc1F` stands -15.4%; under `CCN(CC)c1ccc2cc(C(=O)Nc3cccnc3N3CCOCC3)c(=O)oc2c1`, -26.6%.

Regarding `Fc1ccc(CSc2nc3ncccc3[nH]2)cc1`, the inhibition was -9.6%. The value for `Cc1cccn2c(=O)c3cc(C(N)=S)c(=N)n(CCCOC(C)C)c3nc12` was 63.5% (active); that for `Cc1ccc(S(=O)(=O)c2cc3c(=O)n4cccc(C)c4nc3n(Cc3ccco3)c2=N)cc1C` was 47.5%; that for `C=CCn1c(=N)c(C(=O)NCCCOC)cc2c(=O)n3cccc(C)c3nc21` was 2.9%.

For `N#Cc1c(NC(=S)NC(=O)c2ccccc2)sc2c1CCN(CCc1ccccc1)C2`, the inhibition was 52% (active). As to `CCn1c(=N)c(S(=O)(=O)c2ccccc2)cc2c(=O)n3ccccc3nc21`, the inhibition is -19.8%. Under `CC1CCc2c(sc(Nc3nc4c(F)cccc4s3)c2C(N)=O)C1` (stereo not given) stands 48.6%; under `N=c1c(C(=O)NCc2ccco2)cc2c(=O)n3ccccc3nc2n1Cc1ccccc1`, 65% (active); under `C=CCNc1sc(C(=O)c2cccs2)c(N)c1C#N`, -0.1%. On to `CCCN1C2CCCC1CC(NC(=S)Nc1ccc(OC)cc1)C2` (stereo not given), for which the inhibition was -12%. Under `O=C(O)c1ccc(N=c2oc3cc(O)ccc3cc2C(=O)NCc2ccccc2)cc1` stands -1.1%; under `O=c1cc(-c2ccc(O)cc2)oc2cc(O)c(C3OC(CO)C(O)C(O)C3O)c(O)c12` (stereo not given), -6.5%; under `CNc1sc(C(=O)c2cccs2)c(N)c1-c1nc2ccccc2s1`, 35.8%. Under `CC(=O)N=c1c(C#N)cc2c(=O)n3cccc(C)c3nc2n1CCCOC(C)C` stands -10.3%; under `O=C(CCC(=O)N/N=C/c1cc(Cl)cc(Cl)c1O)NCc1ccccc1`, -4.9%.

Turning to `Cc1nc2c(c(=O)n1Cc1ccco1)c1nc3ccccc3nc1n2Cc1ccccc1`, the inhibition is 80.9% (active).

For the compound `CCCn1c(=NC(=O)c2c(-c3c(F)cccc3Cl)noc2C)c(C(=O)OCC)cc2c(=O)n3ccccc3nc21`, the inhibition was -16.8%.

`Cc1cc(=O)oc2c(CN3CC(C)OC(C)C3)c(O)c(Cl)cc12` (stereo not given): the inhibition was -12.9%. Under `Cc1ccc(CNC(=O)c2cc3c(=O)n4ccccc4nc3n(CC3CCCO3)c2=N)cc1` (stereo not given) stands 36.3%; under `CCCN1CCc2c(sc(NC(=S)NC(=O)c3ccccc3)c2C#N)C1`, -14.1%. Under `CCCCn1c2nc3ccccc3nc2c2c(=N)oc(C)nc21` stands 36.7%; under `COCCn1c(=N)c(C(=O)NCCc2ccc(OC)cc2)cc2c(=O)n3cccc(C)c3nc21`, 23.3%.

`CCCS(=O)(=O)c1c(S(=O)(=O)CCC)c2c(C)cccn2c1C(=O)N/N=C/c1cc(O)cc(O)c1`: the inhibition was 1.8%.

For `COc1ccccc1-n1c(SCc2cc(=O)oc3cc(O)ccc23)nc2ccccc2c1=O`, the inhibition was 29.8%.

In the case of `CCC(C)(C)n1nnnc1C(c1cc2cc3c(cc2[nH]c1=O)OCO3)N1CCN(C)CC1` (stereo not given), the inhibition is 39.5%. Under `NS(=O)(=O)c1ccc(NC(=O)COC(=O)c2c3c(nc4ccccc24)/C(=C\c2ccc4c(c2)OCO4)CCC3)cc1` stands -24.4%; under `CCOC(=O)c1cc(C(=O)OCC)c2ccccn2c1=O`, 25.7%.

`COc1nc(N)c(S(=O)(=O)c2ccccc2)cc1C#N`: the inhibition is 8.9%. Under `CCCn1c(=N)c(C(=O)NC2CCCC2)cc2c(=O)n3cccc(C)c3nc21` stands 2.5%; under `O=C(Cc1nc2ccccc2s1)c1ccc(O)cc1O`, 15.1%; under `COP(=O)(CC(=O)c1ccccc1)CC(=O)c1ccccc1`, -7.7%. For the compound `CC(=O)N=c1c(C#N)cc2c(=O)n3ccccc3nc2n1Cc1ccccc1`, the inhibition is 47.4%. The value for `COCCN1C=C(C(=O)OC)C(c2ccccc2C(F)(F)F)C(C(=O)OC)=C1` was 44%; that for `COc1cc(/C=C(\C#N)C(=O)Nc2cccc3ncccc23)cc(OC)c1OC` was 18.6%; that for `Cc1ccccc1OCCn1cc(/C=C(\C#N)C(=O)NCc2ccco2)c2ccccc21` was 20.8%.

For the compound `CC(C)OC(=O)CC(=O)CSc1nc2c(cc1C#N)CCCCCC2`, the inhibition is 38.5%. Under `CCc1nnc(NC(=O)c2sc3nc4c(cc3c2N)CCCCCC4)s1` stands 38.3%; under `N#Cc1c(N)n(CCc2ccc(F)cc2)c2nc3ccccc3nc12`, 32%. The value for `COCCOC(=O)C1=C(C)NC2=C(C(=O)CC(C)(C)C2)C1c1cccnc1` (stereo not given) was 35.5%. Under `CCCNC(=O)Cn1sc2nc(C)cc(C)c2c1=O` stands -3.9%. Regarding `CCCn1c(=N)c(S(=O)(=O)c2ccccc2)cc2c(=O)n3ccccc3nc21`, the inhibition was -6.9%.

In the case of `CCOC(=O)C1=C(CSc2nc3c(cc2C#N)CN(C)CC3)OC(N)=C(C#N)C1c1ccccc1` (stereo not given), the inhibition is 29.2%. Under `COCCN(C(=O)CN1CCc2ccccc2C1)c1c(N)n(Cc2ccccc2)c(=O)[nH]c1=O` stands 23.7%. Under `COCCN1C=C(C(=O)OC)C(c2cc(Br)c(OC)c(OC)c2)C(C(=O)OC)=C1` stands 47.6%. The value for `Cc1cc(Nc2ccccc2)nc2cc(O)ccc12` was 15.5%; that for `Cc1c2c(n3c(nc4ccccc43)c1C#N)N(CCCN(C)C)CC2` was -5.5%.
